In the library only some 13% were active in any assay of this set; here they are far more common.
Pf growth 96h: P. falciparum growth inhibition at 96 hours; P. falciparum luciferase reporter growth, 96 h; Potency, µM (doses to about 28.7 µM), for the others: at the highest dose activity change, negative = inhibition, usual class: inhibitors; hit rate 6.9% among 320,000; AID 504834; further: potency means the concentration at half of the fitted maximal effect
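Parasite growth measured via integrated firefly luciferase reporter in P. falciparum. Infected erythrocytes at 2% hematocrit, 0.05% parasitemia final were treated 96 hours at 37 C under 5% CO2, and luminescence was read.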
HCMV antiviral: blocks human cytomegalovirus replication; HFF cells, HCMV-luciferase reporter, 72 h; active compounds read low; activity change, negative = inhibition, % at 57.5 µM; hit rate 4.5% among 410,000; in the data active means activity change below about -60%; inconclusive means no clear call, values can overlap the other calls; inactive means above about -39%
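Two compound doses tested in HFFs infected with HCMV-luciferase, MOI 1 PFU/cell, 72 h at 37C. Lysate luminescence read with OneGlo; data normalized against buffer-only and 10uM Salinomycin inhibitor controls.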
HCV inh: HCV inhibition | Huh7.5.1 HCVcc-Cre infection, luciferase reporter, 44 h | Potency, µM (highest dose often 41.8 µM), without a hit: top-dose activity change, negative = inhibition, actives largely listed as inhibitors | hit rate 3.4% among 340,000; further: potency means the concentration at half of the fitted maximal effect
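Whole-lifecycle infectious HCVcc-Cre system; cells 1,000/well, compound then virus (~0.5 moi) added 4 h after plating, 44 h culture. Luciferase read 15 sec following 15 min substrate incubation, room temp.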
Pf growth 48h: P. falciparum growth inhibition at 48 hours (one generation); AID 504832; P. falciparum luciferase growth in erythrocytes, 48 h; hit rate 5.9% among 310,000; Potency, µM (top dose mostly 28.7 µM), without a hit: at the highest dose activity change, negative = inhibition, hits mostly inhibitors; further: potency means the concentration at half of the fitted maximal effect
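Here the parasites carry a stable luciferase gene and grow inside erythrocytes in Albumax-based RPMI medium with compound for one erythrocytic cycle. Activity is scored as loss of luminescent signal.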
The depositor's hits bear a star; ? = inconclusive; · = no result given; [ ] = another dose, or the depositor's remark. Unless noted, the call rests on the fitted dose curve; in most records, active means well fitted inhibition curve with a large enough effect; inconclusive means small, poorly fitted or top-dose-only effect, or another doubt; inactive means no such curve, though single readings can be large or run the other way. On the % scale 0 is the no-effect control and ±100 the full control effect.

SMILES	Pf growth 96h	HCMV antiviral	HCV inh	Pf growth 48h
COc1ccccc1-c1cc(C(=O)N/N=C/c2cccs2)c2ccccc2n1	4.15µM*	?	?	·
CC(CCc1ccccc1)NC(=O)Cn1c(=O)nc(-c2ccccc2)c2cc(Cl)ccc21 (centres undefined)	·	-26.2	·	·
CCN1CCN(CCNC(=O)c2ccc(/C=C3/Sc4ccccc4N(Cc4ccccc4C)C3=O)cc2)CC1	14.6%	-62.6*	6.31µM*	11.7µM*
O=C(CN(CC1CCCO1)S(=O)(=O)c1ccc(S(=O)(=O)NCC2CCCO2)cc1)Nc1ccccc1 (centres undefined)	-13.1%	-7.3	?	-15.5%
O=C(Nc1ccc2oc(-c3cc(Br)ccc3Cl)nc2c1)c1cc2ccccc2o1	·	26.1	·	·
COc1cccc(NC(=O)C2CCN(C(=O)N3CC(C)Oc4ccccc43)CC2)c1 (centres undefined)	·	1.9	·	·
O=C(NCc1ccc(Cl)cc1)C1CCN(c2ncnc3c2nc2n3CCCCC2)CC1	·	26.7	·	·
COCCCNc1oc(-c2ccc(COc3ccccc3C)o2)nc1C#N	·	-24.4	·	·
COc1cccc(C(=O)NC(=NCCc2c[nH]c3ccc(OC)cc23)Nc2nc(C)cc(C)n2)c1	·	-30.7	·	·
CC1Nc2ncnc(N3CCN(c4ccccc4)CC3)c2N(Cc2ccc(Br)cc2)C1=O (centres undefined)	?	26.7	?	13.1µM*
O=C(Nc1ncccc1O)c1cccc(S(=O)(=O)N2CCN(c3ccc(F)cc3)CC2)c1	?	-5.2	-9.6%	-21.4%
CNC(=S)N=Nc1c(O)[nH]c2ccc(C(C)C)cc12	6.57µM*	8.5	?	?
Cc1cc(NC(=O)Cn2c(=O)c3c(ncn3CCC(C)C)n(Cc3ccccc3)c2=O)no1	6.4%	37.5	-8.0%	3.29µM*
COc1ccc(/C=C/C(=O)Nc2ccc(OC)nc2)cc1	?	2.2	-26.6%	?
Cc1ccc(C)c2sc(NC(=O)c3ccc(N4CCCCC4)c([N+](=O)[O-])c3)nc12	?	-12.8	?	2.62µM*
COc1ccc(NC(=O)c2ccc(Cl)nc2)cc1S(=O)(=O)N1CCCCC1	?	-3.1	11.2µM*	?
CC1CCCC(NC(=O)COC(=O)c2ccc(N(C)C)cc2)C1C (centres undefined)	·	4.3	2.82µM*	11.4%
Cn1c(N)c(C(=O)COC(=O)c2cc(C3CC3)nc3ccccc23)c(=O)n(Cc2ccccc2)c1=O	?	58.0	1.2%[8.37 µM]	-8.6%
CC(C)C(NS(=O)(=O)c1cccc2cccnc12)C(=O)Nc1ccc(OC(F)(F)F)cc1 (centres undefined)	·	9.3	·	·
COc1ccc(NC(=O)Nc2ccc(F)cc2)cn1	-0.1%	-34.2	-3.2%	29.7%
CN(C)CCOC(=O)NC12CC3CC(CC(C3)C1)C2	-1.8%	0.6	6.2%	-0.1%
O=C(N/N=C/c1cc(O)ccc1Br)c1cccnc1	5.8%	-38.3	?	13.1µM*
CN(C(=O)COC(=O)CCc1c[nH]c2ccccc12)C(c1ccccc1)c1ccccc1	10.4µM*	13.8	13.2%	11.7µM*
COc1ccc(Nc2c3c(c(C#N)c4nc5ccccc5n24)CCC3)cc1	9.28µM*	-3.2	-38.5%	?
O=C(NC(=S)NC1CCCCC1)c1ccccc1	?	-97.6*	3.7%	?
SMILES	Pf growth 96h	HCMV antiviral	HCV inh	Pf growth 48h
COc1ccc(NC(=O)Cn2c(C)cc(=O)c3ccccc32)cc1	?	-79.8*	7.08µM*	-20.1%
Cc1ccc(NC(=O)c2cccc(S(=O)(=O)N3CCN(c4ccc(F)cc4)CC3)c2)nc1	?	-77.3*	?	?
CCOC(=O)COc1ccc2c(c1)C(=O)CC(C)(c1cccnc1)O2 (centres undefined)	2.08µM*	-1.7	22.1%	51.5%
COc1ccc2nc(NC(=O)Nc3cccc4ccccc34)sc2c1	48.0%	-76.2*	-27.4%	-16.0%
Cc1cccc(N(C)S(=O)(=O)c2nnc(NC(=O)C(C)(C)C)s2)c1	·	23.4	·	·
O=C(CCl)N(Cc1ccccc1)c1ccccc1	?	-98.0*	5.01µM*	10.4µM*
N#Cc1c2c(c(NCc3cccnc3)n3c1nc1ccccc13)CCC2	·	-7.2	2.7%	2.94µM*
CCOC(=O)c1cccc(NC(=O)C2CCN(S(=O)(=O)c3cn(C)cn3)CC2)c1	·	31.2	·	·
COc1cc2ccccc2cc1C(=O)N1CCN(c2nc3c(C)cc(C)cc3s2)CC1	·	7.0	·	·

Compound activity from PubChem BioAssay.
